From PubChem BioAssay
HCV inh = HCV inhibition. Huh7.5.1 HCVcc-Cre infection, luciferase reporter, 44 h. Potency, µM (titrated, usually from 41.8 µM), for the others: at the highest dose activity change, negative = inhibition, actives largely listed as inhibitors. 340,000 tested, 3.4% active. AID 651820
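Antiviral activity was scored by luciferase reporter output from cells infected with HCVcc-Cre (~0.5 moi) in presence of compound, 44 h infection period, cells seeded 1,000/well 4 h prior.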
RE007 growth inh = less growth of the S. pombe RE007 Vpr strain | Potency, µM (doses to about 92.2 µM), for the others: at the top dose activity change, negative = less growth, hits mostly inhibitors | AID 651644 | 360,000 tested, 0.21% active | S. pombe RE007 Vpr strain, BacTiter-Glo ATP luminescence, 24 h; active = well fitted falling curve with a large enough effect; inconclusive = small, poorly fitted or top-dose-only effect; inactive = no such curve, though single readings can be large or run the other way; note: nearly all actives have a fitted effect of over 50% in size
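Fission yeast RE007 carrying one integrated HIV-1 vpr copy, seeded at OD 0.01 in PMG+AL medium with 23 nL pinned compound. Grown 24 h at 30 degrees; viability read by BacTiter-Glo luminescence after 5 min.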
Sm TGR block = inhibitors of Schistosoma mansoni thioredoxin glutathione reductase. Q962Y6. purified TGR, DTNB reduction, TNB absorbance 405 nm. Potency, µM (top dose mostly 114 µM), for inactives: at the highest dose activity change, negative = inhibition, usual class: inhibitors. 360,000 tested, 3% active. AID 485364; note: nearly all actives have a fitted effect of over 60% in size
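TGR 20 nM + NADPH 100 uM (dispensed conc.), cpd preinc 15 min RT; start with NADPH (500 uM addition) then DTNB (15 mM addition). Kinetic TNB absorbance, 405 nm filter. Four-parameter Hill fit across titration.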
FMDV antiviral = antivirals against foot and mouth disease virus; FMDV antiviral cell-based qHTS; Potency, µM (doses to about 57.9 µM), for inactives: at the highest dose activity change, negative = inhibition, usual class: inhibitors; 410,000 tested, 1.2% active; AID 1159524; calls by dose curve; tested in HEK293T cells; note: read-out not given here; nearly all actives have a fitted effect of over 45% in size
LASV entry inh = inhibitors of Lassa virus binding or cell entry. 300,000 tested, 1.2% active. Potency, µM (doses to about 37.9 µM), inactives show at the highest dose activity change, negative = inhibition, actives largely listed as inhibitors. Lassa virus pseudotype entry inhibition, cell reporter; calls by dose curve; tested in HEK293 cells; note: nearly all actives have a fitted effect of over 50% in size
Marburg entry inh = Marburg virus entry inhibition; Potency, µM (highest dose often 37.8 µM), for the others: at the top dose activity change, negative = inhibition, hits mostly inhibitors; 300,000 tested, 1.8% active; Marburg virus pseudotyped entry inhibition, cell reporter; calls by dose curve; tested in HEK293 cells
* hit, by the source's call; [ ] = remark or other dose. An excerpt weighted towards active compounds, which were near 7.2% of everything screened. Unless noted, calls come from the whole dose curve; as a rule, active = well fitted curve in the direction sought with a large enough effect; inconclusive = small, poorly fitted or top-dose-only effect, or another doubt; inactive = no such curve, though single readings can be large; an effect the other way counts as inactive or inconclusive. % is set by controls: 0 for no effect and ±100 for the full control effect; potency is the fitted concentration of half-maximal effect.

For CCOC(=O)C1(CCOC)CCN(C(=O)Cc2ccc3ccccc3c2)CC1 the results were HCV inh -6%, RE007 growth inh 19%, Sm TGR block 10%, FMDV antiviral -4%, LASV entry inh inconclusive and Marburg entry inh 10µM*.
`COc1ccccc1-c1ccnc(-n2ncc(C(=O)NC(c3cccnc3)C(F)(F)F)c2C)n1` (centres undefined) gave FMDV antiviral -24%.
COCCN(Cc1cc2cc(C)ccc2n2nnnc12)C(=S)Nc1cccc(C)c1 was read as HCV inh 11µM*, RE007 growth inh -10%, Sm TGR block 1%, FMDV antiviral -17%, LASV entry inh -25% and Marburg entry inh inconclusive.
Screening O=C(c1ccccc1)c1ccc2nc(-c3ccc(NC(=O)c4ccccc4Br)cc3)[nH]c2c1 returned HCV inh 25µM*, RE007 growth inh 6%, Sm TGR block -2%, FMDV antiviral -17%, LASV entry inh -29% and Marburg entry inh 14%.
Screening COc1ccccc1NS(=O)(=O)c1cc(N/C(=N\S(=O)(=O)c2ccccc2)c2ccc(F)cc2)ccc1Cl returned HCV inh 35µM*, RE007 growth inh -2%, Sm TGR block -1%, FMDV antiviral 36%, LASV entry inh inconclusive and Marburg entry inh inconclusive.
CCc1cc(/C(Cc2ccccn2)=N\O)c(O)cc1O was read as HCV inh 22µM*, RE007 growth inh 4%, Sm TGR block 0%, FMDV antiviral -23%, LASV entry inh -3% and Marburg entry inh -2%.
Screening COCCn1c(=O)c(-c2cccc(C#N)c2)nc2cnc(Oc3ccc(OC)cc3)nc21 returned FMDV antiviral -17%.
`O=C(O)c1cccc2cccnc12` gave HCV inh -2%, RE007 growth inh 5%, Sm TGR block 2%, FMDV antiviral -7%, LASV entry inh 13% and Marburg entry inh 10%.
COC(=O)c1nn(-c2ccc(OC)cc2)c(=O)cc1O was read as HCV inh 10%, RE007 growth inh 0%, Sm TGR block 1%, FMDV antiviral -5%, LASV entry inh 4%[46.1 µM] and Marburg entry inh -14%[46.1 µM].
`COc1ccccc1CN(Cc1cc2cc(C)ccc2[nH]c1=O)Cc1nnnn1Cc1ccco1` gave HCV inh 13µM*, RE007 growth inh -10%, Sm TGR block 40µM*, FMDV antiviral inconclusive, LASV entry inh inconclusive and Marburg entry inh 13µM*.
COCCNC(=O)Cn1cnc2c(cnn2-c2ccc(C)cc2)c1=O was read as HCV inh 18%, RE007 growth inh 4%, Sm TGR block 89µM*, FMDV antiviral -8%, LASV entry inh 0%[46.1 µM] and Marburg entry inh 15%[46.1 µM].
Screening CS(=O)(=O)c1ccc(C2=C(c3ccccc3)C(=O)OC2)cc1 returned HCV inh 7.1µM*, RE007 growth inh -2% and FMDV antiviral -20%.
O=S1(=O)CCN(Cc2ccc(Cl)c(Cl)c2)CC1 was read as HCV inh -6%, RE007 growth inh -1%, Sm TGR block 15%, FMDV antiviral 0%, LASV entry inh 23% and Marburg entry inh 0%.
CC(NS(=O)(=O)OCC(Cl)(Cl)Cl)c1ccc(C(C)(C)C)cc1 (centres undefined) was read as HCV inh inconclusive, RE007 growth inh inconclusive, Sm TGR block 0% and FMDV antiviral 22µM*.
`CCOC(=O)c1ccc(NC(=S)NCc2ccco2)cc1` gave HCV inh -4%, RE007 growth inh 0%, Sm TGR block 11µM* and FMDV antiviral 22%.
Screening Cc1nn(C)c2c1c(C(F)(F)F)cc(=O)n2CC(=O)NC(C)(C)C returned Sm TGR block -1%, FMDV antiviral -24% and LASV entry inh -8%[46.1 µM].
For COc1ccccc1NC(=O)c1ccc2[nH]c(C)cc(=O)c2c1 the results were Sm TGR block 9%, FMDV antiviral -14%, LASV entry inh inconclusive and Marburg entry inh -2%[46.1 µM].
CCN1C(=O)[C@@H]2[C@@H](c3ccc(-c4ccc(Cl)c(Cl)c4)cc3)N3CCCC[C@@]3(C(=O)OC)[C@@H]2C1=O was read as HCV inh 14%, RE007 growth inh 13%, Sm TGR block -14% and FMDV antiviral 0%.
